PubChem BioAssay AID624417 (National Center for Advancing Translational Sciences (NCATS), 2012)
Out of some 410,000 compounds screened, about 6,400 (1.6%) were called active. About 20% were inconclusive and are not listed. Only a selection was taken, and actives are over-represented in it overall. Unmarked numbers belong to inactive results. Calls come from the whole dose curve; as a rule, active = well fitted inhibition curve with a large enough effect; inconclusive = small, poorly fitted or top-dose-only effect; inactive = no such curve, though single readings can be large or run the other way.

molecular target: Glucagon-like peptide 1 receptor (Homo sapiens) (UniProt P43220); experiment: qHTS of GLP-1 Receptor Inverse Agonists (Inhibition Mode); conditions: HEK293 GLP-1R CRE-luciferase, luminescence, 24 h; series mostly up to 38.3 µM; activity change, negative = inhibition: at the top concentration; note: nearly all actives have a fitted effect of over 55% in size
Sequence (P43220 whole entry, looked up): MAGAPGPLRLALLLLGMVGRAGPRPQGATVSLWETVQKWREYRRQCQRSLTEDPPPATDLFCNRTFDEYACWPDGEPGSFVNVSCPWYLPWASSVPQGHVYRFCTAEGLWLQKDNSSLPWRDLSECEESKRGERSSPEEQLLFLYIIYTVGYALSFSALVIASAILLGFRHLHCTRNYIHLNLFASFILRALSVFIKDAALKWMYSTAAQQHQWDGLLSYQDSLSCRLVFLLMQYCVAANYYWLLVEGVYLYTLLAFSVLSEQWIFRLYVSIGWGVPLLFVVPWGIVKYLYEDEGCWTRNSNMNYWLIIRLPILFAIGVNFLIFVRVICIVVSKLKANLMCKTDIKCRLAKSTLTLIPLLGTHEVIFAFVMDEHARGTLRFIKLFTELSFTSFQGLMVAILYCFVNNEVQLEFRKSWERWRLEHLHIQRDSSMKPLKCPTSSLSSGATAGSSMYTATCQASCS
Description: The overall goal of this project was to develop a novel assay for discovering small molecule ligands for class B1 G protein-coupled receptors (GPCRs). Very few agonists (or inverse agonists in inhibition mode) with generally weak activity for this entire group of physiologically important receptors are known to date. To establish proof-of-principle that this critical bottleneck can be overcome with a suitable screening approach, our studies focused on the class B1 receptor for glucagon-like peptide-1 (GLP-1R), a potential therapeutic target for diabetes and neurodegenerative disease. The assay was developed using a cell-based functional readout. Toward this goal, stably transfected HEK293 cell clones were established that co-express (i) a cAMP-responsive luciferase reporter gene, and (ii) constitutively active GLP-1R that upon ligand interaction inhibit (inverse agonists) the luciferase activity. In addition, two control cell lines were developed: (i) one that express only the cAMP-responsive reporter gene to enable initial exclusion of GLP-1R independent effects of candidate probes; and (ii) one with the reported gene cloned with another constitutively active orphan receptor GPR119 to enable exclusion of GLP-1R independent inhibitor effects of candidate inverse agonists. To that end, this assay was optimized for 1536-well format and screened against the MLSMR. […] NIH Molecular Libraries Probe Production Network [MLPCN] NIH Chemical Genomics Center [NCGC] Grant: NS064851 PI Name: Martin Beinborn, Tufts Medical Center
Six ul of cell suspension (200 cells/uL in DMEM + 10% Nu serum + 1% pen-strep) is dispensed in a white solid 1536-well plate. The plates are incubated for 12 hours at 37 deg C at 5% CO2 followed by addition of 23 nL compounds. After 24 hr incubation at 37 deg C and 5% CO2, 3 uL of luciferase assay detection reagent is added. A luminescence read is obtained on the PerkinElmer Viewlux after 12 min incubation at room temperature.
% is set by controls: 0 for no effect and ±100 for the full control effect; potency is the fitted concentration of half-maximal effect.

Row | Compound | activity change, negative = inhibition | Potency
1 | O=P(OC1=CCCCC1)(c1ccccc1)c1ccccc1 | -26.9% | 
2 | CC1=C(C(=O)Nc2ccccc2)S(=O)(=O)CCO1 |  | 10 µM (active)
3 | COC(=O)C1=C(c2ccc(F)cc2OCc2ccccc2)C[C@@H]2CC[C@H]1N2C(=O)NCc1ccc(Cl)cc1 | 9.06% | 
4 | C[C@]12CCCCC1=CC(=O)C1C2CC[C@@]2(C)C1C[C@@H](F)[C@@H]2O (stereo not given in full) | 8.19% | 
5 | COC1C(O)C(C)OC(OC2CCC3(C=O)C(CCC4C3CCC3(C)C(C5=CC(=O)OC5)CCC43O)C2)C1O (stereo not given) | -95.1% | 
6 | COC1=CC=C2[C@H]3Cc4ccc(OC)c5c4[C@@]2(CCN3C)C1O5 (stereo not given in full) | 0.902% | 
7 | O=C(NC1CCCCC1)N1Cc2cc(N3CCCCC3)ccc2-n2nncc2C1 | 4.72% | 
8 | Cc1ccsc1C(=O)C1CCCN(Cc2ccc(O)cc2)C1 (stereo not given) | -8.89% | 
9 | CC1CNCCN1c1ccc(Cl)cc1 (stereo not given) | -15.4% | 
10 | COC(=O)C1=C(c2ccc(OCc3ccccc3)cc2)C[C@@H]2CC[C@H]1N2C(=O)NCc1ccc(Cl)cc1 | 7.75% | 
11 | Cc1nc2ccc(N3CCN(C)CC3)cc2nc1C | 14.2% | 
12 | COc1cc(C(=O)N2Cc3ccc(Br)cc3-n3nncc3C2)cc(OC)c1OC | 29.4% | 
13 | O=c1c2ccccc2[nH]c(=S)n1-c1cccc(Cl)c1 | -3.22% | 
14 | COc1cccc(C(=O)Nc2ccc(-c3cc(C(F)(F)F)nn3-c3ccccc3)cc2)c1 |  | 7.94 µM [GLP-1R form is constitutively active] (active)
15 | COc1ccc(C(=O)C2CCCN(Cc3ccc(C)s3)C2)cc1OC (stereo not given) | -22.3% | 
16 | COc1cccc(-c2nc3ccc(N4CCN(C)CC4)cc3[nH]2)c1 |  | 1.12 µM (active)
17 | CC(=CCOc1ccc2ccc(=O)oc2c1)C1=CC(=O)C(C)(C)O1 |  | 2.24 µM (active)
18 | COc1ccc(NC(=O)c2cn(CCC#N)nc2-c2ccc([N+](=O)[O-])cc2)cc1 | 5.82% | 
19 | CCOc1ccc(CC(=O)NCCc2csc3nc(-c4ccccc4F)nn23)cc1 | 53.9% [at 38.3 µM, GLP-1R form is constitutively active] | 
20 | CCOC(=O)CNC(=O)N1Cc2cc(N3CCCCC3)ccc2-n2nncc2C1 | 23.3% | 
21 | CCOC(=O)[C@]12Cc3ccccc3[C@H]1N(C1CCCCC1)C(=O)c1cc(OC)ccc12 |  | 5.62 µM (active)
22 | CC1=C(C(=O)Nc2ccccc2)SCCO1 | 9.26% | 
23 | CC1C(=O)OC2CCN3CC=C(COC(=O)C(C)(O)C1(C)O)C23 (stereo not given) | -20% | 
24 | COc1cc(-n2c(=S)[nH]c3ccc(C)cc3c2=O)c(Cl)cc1Cl |  | 12.6 µM (active)
25 | COc1ccc(C2CC(c3cccs3)=NN2c2nc(C)c(C(C)=O)s2)cc1OC (stereo not given) | 20.9% [at 38.3 µM, GLP-1R form is constitutively active] | 
26 | CCOC(=O)c1cccc(C2=C(CNC(=O)c3ccncc3)[C@H]3CC[C@@H](C2)N3Cc2ccccc2)c1 | -13.7% | 
27 | CC(=O)Nc1cc(-c2cccc(CO)c2)cn2c(-c3cccc(C(F)(F)F)c3)cnc12 | 33.2% [at 38.3 µM, GLP-1R form is constitutively active] | 
28 | COc1ccc(-c2nn(CCC#N)cc2C(=O)Nc2ccc(C(C)=O)cc2)cc1 | 26.7% | 

Row | Compound | activity change, negative = inhibition | Potency
29 | COc1ccc(C2C=C(C)Oc3c2c(=O)oc2ccccc32)cc1OC (stereo not given) | 18.2% | 
30 | CC12CCC(O)CC1CCC1C2CCC2(C)C(C(=O)CC(O)C(F)(F)F)CCC12 (stereo not given) | -25.5% | 
31 | Cc1ccc(OC(=O)N(C)C[C@@H]2OCc3cnnn3CCCC(=O)N([C@H](C)CO)C[C@@H]2C)cc1 | 12.8% | 
32 | O=C(C1CCN(S(=O)(=O)c2ccc(Br)s2)CC1)N1CCN(c2ccccc2)CC1 | 15.4% [at 38.3 µM, GLP-1R form is constitutively active] | 
33 | CCC(=O)OC(Cc1ccccc1)(c1ccccc1)C(C)CN(C)C (stereo not given) | -4.67% | 
34 | COC(=O)C1=C(c2ccccc2OCc2ccccc2)C[C@@H]2CC[C@H]1N2C(=O)NCc1ccc(OC)cc1 | -8.58% | 
35 | Cc1ccc(S(=O)(=O)N(C)c2ccc(C(=O)NCC3(N(C)C)CCCCC3)cc2)cc1 |  | 3.16 µM [GLP-1R form is constitutively active] (active)
36 | C[C@]12CCC3C(CC[C@H]4[C@H](O)[C@H](O)CC[C@]34C)C1CC[C@@H]2O (stereo not given in full) | 31.4% | 
37 | C=C(C)C1(CCCC)C(=O)NC(=S)NC1=O | 2.43% | 
38 | CC(C)CN1Cc2cc(N3CCCCC3)ccc2-n2nncc2C1 | 4.71% | 
39 | COC(=O)C[C@H]1CC[C@H]2NC[C@@H](O)COC[C@@H]2O1 | 4.27% | 
40 | CC1CC=CCC12C(=O)NC(=S)NC2=O (stereo not given) | 2.41% | 
41 | O=C(CN1CCCCC1)Nc1ccc(Br)cc1C(=O)c1ccccc1Cl |  | 10 µM [GLP-1R form is constitutively active] (active)
42 | CSCCC(c1nnnn1C(C)(C)C)N1CCC(n2c(=O)[nH]c3ccccc32)CC1 (stereo not given) | 8.28% | 
43 | O=C1NC(=O)C(CCOc2ccccc2)(CCc2ccccc2)C(=O)N1 | -13% | 
44 | O=C1NC(=O)C(Cc2ccccc2)C(=O)N1 | 24.2% | 
45 | CC(=O)C1(O)CCC2C3CCC4=C(Cl)C(=O)CCC4(C)C3CCC21C (stereo not given) | -1.41% | 
46 | C[C@H]1CN([C@@H](C)CO)C(=O)CCCn2nncc2CO[C@H]1CN(C)C(=O)Oc1ccccc1 | 1.58% | 
47 | O=C(COC(=O)c1ccccc1)Nc1ccc(Cl)cc1C(=O)c1ccccc1 | 16.5% | 
48 | CCOC(=O)C1(Cc2ccc(Cl)cc2)CCN(C(C)CCn2cccn2)CC1 (stereo not given) |  | 7.94 µM [GLP-1R form is constitutively active] (active)
49 | O=c1c2ccccc2nc(/C=C/c2ccco2)n1-c1ccccc1O |  | 11.2 µM (active)
50 | CC1([N+](=O)[O-])COP(=O)(Nc2ccc(F)cc2)OC1 (stereo not given) | 17.7% | 
51 | COc1ccc2c(c1)NP(=S)(c1ccccc1)N2 (stereo not given) | 40.2% | 
52 | COC(=O)C1=C(c2cccc(OCc3ccccc3)c2)C[C@@H]2CC[C@H]1N2C(=O)NCc1ccc(Br)cc1 |  | 12.6 µM (active)
53 | COC(=O)C1=C(c2ccc(-c3ccccc3)c(F)c2)C[C@@H]2CC[C@H]1N2C(=O)NCc1ccc(F)cc1 | -3.76% | 
54 | Oc1ccc2c3c1OC1[C@H](O)CC[C@@]4(O)[C@@H](C2)N(CC2CC2)CC[C@]314 (stereo not given in full) |  | inactive
55 | Clc1ccc(Cl)c(Oc2ccc(Oc3nc(Cl)ccc3Cl)cc2)n1 | 42% [at 38.3 µM, GLP-1R form is constitutively active] | 
